Source: PubChem BioAssay
Activity calls are given as the source filed them. The rule behind the calls is not given here.

target: Pantothenate synthetase (Mycobacterium tuberculosis (strain ATCC 25618 / H37Rv)) (UniProt P9WIL5); test: Coupled enzyme confirmation of inhibitors against recombinant Mtb PanC (AID 375); details: coupled enzyme assay; at 10 µM, active compounds read high;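 note: 0% = full reaction with vehicle and 100% = no enzyme background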
Sequence (P9WIL5 whole entry, looked up): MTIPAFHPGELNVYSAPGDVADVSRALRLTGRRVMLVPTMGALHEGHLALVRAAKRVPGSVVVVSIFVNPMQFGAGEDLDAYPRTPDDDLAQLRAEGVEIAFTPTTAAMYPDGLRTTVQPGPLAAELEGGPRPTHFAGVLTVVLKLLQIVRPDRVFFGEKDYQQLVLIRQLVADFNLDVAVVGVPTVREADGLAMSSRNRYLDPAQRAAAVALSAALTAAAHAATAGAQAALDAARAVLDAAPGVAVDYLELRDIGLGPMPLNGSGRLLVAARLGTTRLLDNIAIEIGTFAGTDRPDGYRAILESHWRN

Row | SMILES | inhibition
1 | O=S1(=O)CC(N2CCOCC2)c2ccccc21 (stereo not given) | 0% (inactive)
2 | CC1(C)CC(=O)C=C(NC2CCS(=O)(=O)C2)C1 (stereo not given) | 0% (inactive)
3 | CC(=O)Nc1nc(-c2ccc(Cl)cc2)nc(C)c1C(C)=O | 0% (inactive)
4 | O=C(Cn1cccc1C(=O)c1ccccc1)NCCN1CCOCC1 | 0% (inactive)
5 | CCOc1ccc2cc(C#N)c(SCC(=O)N3CCC(C)CC3)nc2c1 | 10% (inactive)
6 | Cc1n[nH]c(C)c1S(=O)(=O)N1CCN(c2ccccn2)CC1 | 2% (inactive)
7 | OCc1cn(-c2ccccc2)nc1-c1ccc2c(c1)OCCO2 | 0% (inactive)
8 | C=C(C)COc1ccc(-c2n[nH]c(C)c2-c2ccccc2)c(O)c1 | 0% (inactive)
9 | CCn1cc(C(=O)NCCN(C)CCc2ccccc2)c(=O)c2cc(S(=O)(=O)N(C)C)ccc21 | 4% (inactive)
10 | COc1ccc(C(NC(=O)c2ccco2)c2ccc(OC)c(OC)c2)cc1 (stereo not given) | 0% (inactive)
11 | COc1ccc(N2CCN(C(=O)CSc3ccccc3)CC2)cc1 | 6% (inactive)
12 | CCOC(=O)N1CCN(CC(=O)c2c(C)[nH]c3ccccc23)CC1 | 0% (inactive)
13 | Cn1c(CCNC(=O)c2ccco2)nc2cc(NC(=O)C3CCCCC3)ccc21 | 0% (inactive)
14 | CC(C)Oc1cc2oc(=O)c3c(c2cc1Cl)CCC3 | 0% (inactive)
15 | O=S1(=O)N=C(Nc2nc3c(s2)CCCC3)c2ccccc21 | 4% (inactive)
16 | O=C(O)c1c(Cl)c(Cl)c(Cl)c(Cl)c1C(=O)N1CCOCC1 | 0% (inactive)
17 | CCOC(=O)N1CCN(S(=O)(=O)c2cc(C)c(C)cc2C)CC1 | 0% (inactive)
18 | CCc1c(C(=O)NCCc2ccc(OC)c(OC)c2)[nH]c(C)c1C(C)=O | 12% (inactive)
19 | CCSc1nc2ccccc2n1CC(N)=O | 4% (inactive)
20 | O=C(OCc1ccc2c(c1)OCO2)c1ccc(S(=O)(=O)N2CCCCC2)cc1 | 0% (inactive)

Row | SMILES | inhibition
21 | COc1ccccc1N1CCN(S(=O)(=O)CC23CCC(CC2=O)C3(C)C)CC1 (stereo not given) | 1% (inactive)
22 | O=c1c2c(-c3ccccc3)csc2nc2n1CCC2 | 0% (inactive)
23 | O=P(O)(CCc1ccccc1)CN1CCCCC1 | 6% (inactive)
24 | O=C(Nc1cccnc1)c1ccc2c(c1)OCO2 | 0% (inactive)
25 | COCCCNC(=O)C1CCCN(C(=O)Nc2ccc(OC)cc2)C1 (stereo not given) | 2% (inactive)
26 | O=C(Nc1ccc2c(c1)OCO2)C1CCCN1C(=O)Nc1ccccc1F (stereo not given) | 3% (inactive)
27 | COc1cccc(CNC(=O)CCn2c(=O)oc3ccccc32)c1 | 0% (inactive)
28 | Cc1cn([C@H]2C=C[C@@H](CO)O2)c(=O)[nH]c1=O | 0% (inactive)
29 | [O-][n+]1c2c(nn1-c1ccccc1Cl)-c1nonc1CC2 | 4% (inactive)
30 | Cc1ccc2cc(C#N)c(N3CCCC3)nc2c1C | 4% (inactive)
31 | Cc1ccc(O)c(NC(=O)COc2cc(C)ccc2C)c1 | 0% (inactive)
32 | Cc1ccccc1-c1nc(CN2CCC(C(=O)NCCCN3CCOCC3)CC2)c(C)o1 | 5% (inactive)
33 | COc1ccc(CCN(C)CCCC(C#N)(c2cc(OC)c(OC)c(OC)c2)C(C)C)cc1OC (stereo not given) | 0% (inactive)
34 | Cc1ccc(Cc2c(C)nc3c(C(=O)O)cnn3c2C)cc1 | 4% (inactive)
35 | CN(C)C(CNc1nnnn1-c1ccccc1)c1ccco1 (stereo not given) | 2% (inactive)
36 | Nc1nc2n(n1)C(c1cccc(Br)c1)CC(c1ccc(F)cc1)N2 (stereo not given) | 0% (inactive)
37 | CN1CC(=O)N(CC(=O)NCCc2ccc(F)cc2)c2ccccc2C1=O | 0% (inactive)
38 | COc1cccc(-c2nc(CS(=O)(=O)CC(=O)NCc3ccc(Cl)cc3)c(C)o2)c1 | 0% (inactive)
39 | COc1ccc(/C=C(/C#N)c2cccnc2)cc1OC | 8% (inactive)
40 | O=C(CCCN1C(=O)c2ccccc2C1=O)N1CCC(c2ccccc2)C1 (stereo not given) | 4% (inactive)
